“And” between values parts separate entries of the source, which are not always exact repeats. Identical values can stand only once. Results filed as inconclusive are left out. The source made the active and inactive calls. Calls follow the shape of the dose curve; as a rule, active = well fitted activation curve with a large enough effect; inconclusive = small, poorly fitted or top-dose-only effect; inactive = no such curve, though single readings can be large or run the other way.

Chain of Pyruvate kinase PKM (Homo sapiens) (P14618 whole entry, looked up, canonical isoform): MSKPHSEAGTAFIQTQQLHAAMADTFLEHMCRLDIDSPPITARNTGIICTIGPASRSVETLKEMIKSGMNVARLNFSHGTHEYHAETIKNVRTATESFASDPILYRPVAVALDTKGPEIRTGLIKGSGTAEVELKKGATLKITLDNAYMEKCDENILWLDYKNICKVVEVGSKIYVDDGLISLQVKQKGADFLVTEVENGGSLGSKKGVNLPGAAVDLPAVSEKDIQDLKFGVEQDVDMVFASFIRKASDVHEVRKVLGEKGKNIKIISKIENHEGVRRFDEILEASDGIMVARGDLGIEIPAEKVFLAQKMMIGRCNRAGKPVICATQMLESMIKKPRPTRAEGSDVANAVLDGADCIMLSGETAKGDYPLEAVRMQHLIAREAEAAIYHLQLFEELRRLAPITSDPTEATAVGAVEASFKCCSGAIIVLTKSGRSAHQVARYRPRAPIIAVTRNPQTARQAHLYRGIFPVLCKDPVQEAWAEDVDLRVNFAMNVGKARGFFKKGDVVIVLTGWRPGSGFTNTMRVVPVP

The assay concerns the target Pyruvate kinase PKM (Homo sapiens) (UniProt P14618). Put plainly: Confirmation Concentration-Response Assay for Activators of Human Muscle isoform 2 Pyruvate Kinase. The following applies: purified hPK-M2, Kinase-Glo ATP luminescence, 1 h; series mostly up to 57.5 µM. The text has this:
NIH Chemical Genomics Center [NCGC] Matthew G. Vander Heiden, M.D., Ph.D. [Harvard Medical School, 77 Avenue Louis Pasteur, Boston, MA 02115] MLPCN Grant: 1 R03 MH085679-01 NCGC Assay Overview: Human pyruvate kinase muscle 2 (hPK-M2) enzyme was supplied as a highly purified (>95% pure) preparation from Harvard Medical School and assayed for its ability to generate ATP from ADP using phosphoenolpyruvate (PEP) as a substrate. ATP generation was detected in a coupled reaction by luciferase-mediated luminescence, an ATP-dependent process. Pyruvate kinase substrates, PEP and ADP, were present in the assay at Km and approximately 10-fold below Km respectively. The enzyme was assayed at an intermediate level of activity to screen for both inhibitors and activators.
NCGC Assay Protocol Summary: Three uL of substrate mix (at r.t.) in assay buffer (50 mM Imidazole pH7.2, 50 mM KCl, 7 mM MgCl2, 0.01% Tween 20, 0.05% BSA) was dispensed into white solid bottom 1,536 well microtiter plates so that the final concentrations of substrates in the assay were 0.1 mM ADP and 0.5 mM PEP. 23 nL of compound were delivered by a pin tool and 1 uL of enzyme mix (final concentration of 0.1 nM) in assay buffer (4 degree Celsius) was added. Plates were incubated at room temperature for 1 hour. Two uL of detection mix (Kinase-Glo, Promega; at 4 degree Celsius protected from light) was added and luminescence read by a ViewLux (Perkin Elmer) at 1 second exposure/plate. Data were normalized to the uninhibited (column 3) and AC100 inhibition (no enzyme in column 2). To monitor activation, the first column contained a titration of the activator, NCGC00031955-03 (16-point 1:2 dilutions in duplicate starting at 57 uM) and the first 16 rows of column 4 contained 57 uM of NCGC00031955-03.
A general note: Kinase-Glo reads ATP consumption through a luciferase reaction.
`C[C@H]1CN(S(=O)(=O)c2c(F)cccc2F)CCN1S(=O)(=O)c1ccc2c(c1)OCCO2`: the Potency is 3570 nM (active).

In the case of `CSc1cc2c(s1)c1cnn(Cc3ccccc3F)c(=O)c1n2C`, the Potency was 14.2 nM (active).

With `Cc1ccc(Cn2ncc3c4sc(C)cc4n(C)c3c2=O)cc1`, the Potency is 225 nM (active). Then `CCn1c2cc(C)sc2c2cnn(Cc3ccccc3F)c(=O)c21`, with 4010 nM (active). Then `CC(C)c1cc2c(s1)c1cnn(Cc3ccccc3F)c(=O)c1n2C`, with 101 nM (active); and `Cc1cc2c(s1)c1cnn(Cc3cc(C(F)(F)F)cc(Cl)c3F)c(=O)c1n2C`, with 20.1 nM (active); and `O=S(=O)(NC1CCN(S(=O)(=O)c2ccc3c(c2)OCCO3)C1)c1c(F)cccc1F` (stereo not drawn), with 17900 nM (active).

Consider `O=S(=O)(NCCCCCCNS(=O)(=O)c1c(F)cccc1F)c1ccc2c(c1)OCCO2`, for which the Potency is 4010 nM (active). Then `S=C1NC(c2ccccc2)N2C(=S)NC(c3ccccc3)N12` (stereo not drawn), with “inactive”; and `Cc1cc(C)nc(SCCc2ccncc2)n1`, with “inactive”; and `CCc1cc2c(s1)c1cnn(Cc3ccccc3F)c(=O)c1n2C`, with 63.5 nM (active). For `COC(=O)CSC1=NS(=O)(=O)c2ccccc21` the value was “inactive”.

`O=S(=O)(NC1CCN(S(=O)(=O)c2c(F)cccc2F)CC1)c1ccc2c(c1)OCCO2`: the Potency is 3570 nM (active).

Turning to `O=S(=O)(c1ccc2c(c1)OCCO2)N1CCCN(S(=O)(=O)c2c(F)cccc2F)CC1`, the Potency was 566 nM (active). As to `Cc1cc2c(s1)c1cnn(Cc3ccccc3)c(=O)c1n2C`, the Potency was 45 nM (active). For `N#Cc1cc(-c2ccccc2)cnc1Sc1ccccc1` the value was “inactive”; for `Cn1c2cc([N+](=O)[O-])sc2c2cnn(Cc3ccccc3F)c(=O)c21`, 12.7 nM (active); for `COc1ccc(Cn2ncc3c4sc(C)cc4n(C)c3c2=O)cc1F`, 127 nM (active). Take `COc1ccc2c(c1)CCc1c(C(=O)NC3CCCCC3)noc1-2`: the Potency entry is “inactive”. Then `Cn1c2cc(C=O)sc2c2cnn(Cc3ccccc3F)c(=O)c21`, with 7.1 nM (active); and `Cn1c2cc(C#N)sc2c2cnn(Cc3ccccc3F)c(=O)c21`, with 11.3 µM (active) and 22.5 nM (active); and `CCCc1noc(-c2ccc(-c3ccccc3)cc2)n1`, with “inactive”. For `Cc1cc2c(s1)c1cnn(Cc3c(F)cccc3F)c(=O)c1n2C` the value was 25.3 nM (active); for `CC(C)N1C(=S)SC(C)(C)C1NO` (stereo not drawn), “inactive”. On to `O=S(=O)(c1cccc(F)c1)N1CCN(S(=O)(=O)c2ccc3c(c2)OCCO3)CC1`, for which the Potency was 284 nM (active). As to `COc1ccc(Cn2ncc3c4sc(C)cc4n(C)c3c2=O)cc1`, the Potency is 20.1 nM (active). For `O=S(=O)(NC1CCN(S(=O)(=O)c2ccc3c(c2)OCCO3)CC1)c1c(F)cccc1F` the value was 2530 nM (active); for `Cc1cc2c(s1)c1cnn(Cc3c(F)cccc3Cl)c(=O)c1n2C`, 40.1 nM (active); for `CC1(C)CCc2cc(S(=O)(=O)N3CCN(S(=O)(=O)c4c(F)cccc4F)CC3)ccc2O1`, 71.3 nM (active). On to `Cc1ccc(NS(=O)(=O)c2ccc3c(c2)CCC(=O)N3)cc1C`, for which the Potency was 163 nM (active). For `Cc1cc2c(s1)c1cnn(Cc3ccc(F)c(F)c3F)c(=O)c1n2C` the value was 713 nM (active); for `Cn1ccc2cc(S(=O)(=O)N3CCN(S(=O)(=O)c4c(F)cccc4F)CC3)ccc21`, 318 nM (active). Then `O=S(=O)(c1ccccc1)N1CCN(S(=O)(=O)c2ccc3c(c2)OCCO3)CC1`, with 160 nM (active).

Values taken from PubChem BioAssay AID1751 (National Center for Advancing Translational Sciences (NCATS), 2009).
